The results in this text go back to PubChem BioAssay (NCATS).

The target in experiment [1] is Lysosomal acid glucosylceramidase (Homo sapiens) (UniProt P04062). Kind of experiment: Glucocerebrosidase-p2 (AID 348; in the data active = potency below about 10 µM; also: potency is read from the fitted curve at half-maximal effect). The conditions noted are these: purified GBA, blue fluorogenic substrate, 40 min. The gist of the method:
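Normal human glucocerebrosidase (0.2 nM) with blue fluorogenic substrate (80 uM final) in citrate/phosphate pH 5.9 with 10mM sodium taurocholate, 0.01% tween-20; 40 min RT, NaOH/glycine stop; fluorescence Ex 365/Em 440; AC50 from a titration from 0.6 nM upwards.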

The nature of experiment [2]: AP1 Signaling Pathway (AID 357; active = well fitted curve in either direction with a large enough effect, not every such curve was filed as active;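 also: ME-180 reporter cells stimulated with EGF at its EC50 level; % is scaled to controls: 0 for no effect and ±100 for the full control effect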). Particulars: ME-180 AP-1-bla reporter, EGF-induced, beta-lactamase ratio, 5 h; at 7.69 µM (top of the series) unless noted. Put shortly: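 Titration-series screen for positive or negative modulators of EC50 EGF-induced signaling in ME-180 cells carrying an AP-1-driven beta-lactamase reporter. After 5 hours at 37 degrees Celsius, CCF4 460nm/530nm emission ratio gave %Activity; AC50 values derived.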

The nature of experiment [3]: NFAT Signaling Pathway (AID 444; active = well fitted curve in either direction with a large enough effect, not every such curve was filed as active;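 also: carbachol stimulus at about its EC50 of 1 µM final; % is scaled to controls: 0 for no effect and ±100 for the full control effect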). Particulars: Jurkat NFAT-bla M1, carbachol, beta-lactamase ratio, 5 h; at 7.69 µM (top of the series) unless noted. The gist of the method:
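Read-out: CCF4 FRET ratio (460 nm/530 nm) after 1 h RT dye loading, used for %activity and AC50 from titration series. Cells: Jurkat NFAT-β-lactamase/M1 line, treated with compound plus 1 uM carbachol for 5 h, 37 °C.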

Experiment [4] in a line: Stat Signaling Pathway (AID 446; active = well fitted curve in either direction with a large enough effect, not every such curve was filed as active;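 also: ME-180 cervical cancer cells given 40 pM IL-6 alongside compound; SIE-controlled beta-lactamase reporter measured as 460/530 nm FRET emission ratio; % is scaled to controls: 0 for no effect and ±100 for the full control effect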). The conditions noted are these: ME-180 SIE beta-lactamase reporter, IL-6 stimulated, 5 h; at 7.69 µM (top of the series) unless noted. The gist of the method:
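Overnight-plated ME-180 cells bearing a STAT Inducible Element beta-lactamase reporter; 5 h co-exposure to compound and 40 pM IL-6; values normalized to 300 pM IL-6 and 125 nM JAK inhibitor controls.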

For experiment [5], the target named is Glucocorticoid receptor (Homo sapiens) (UniProt P04150). Nature of the experiment: GR-GFP Redistribution (AID 450;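 active = compounds whose dose series gives a full or clear partial fitted curve of increased nuclear translocation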; also: potency is read from the fitted curve at half-maximal effect). Particulars: U2OS GR-GFP nuclear translocation, laser cytometry, 2 h.
Chain of Glucocorticoid receptor (Homo sapiens) (P04150 whole entry, looked up, the tested form may be a part): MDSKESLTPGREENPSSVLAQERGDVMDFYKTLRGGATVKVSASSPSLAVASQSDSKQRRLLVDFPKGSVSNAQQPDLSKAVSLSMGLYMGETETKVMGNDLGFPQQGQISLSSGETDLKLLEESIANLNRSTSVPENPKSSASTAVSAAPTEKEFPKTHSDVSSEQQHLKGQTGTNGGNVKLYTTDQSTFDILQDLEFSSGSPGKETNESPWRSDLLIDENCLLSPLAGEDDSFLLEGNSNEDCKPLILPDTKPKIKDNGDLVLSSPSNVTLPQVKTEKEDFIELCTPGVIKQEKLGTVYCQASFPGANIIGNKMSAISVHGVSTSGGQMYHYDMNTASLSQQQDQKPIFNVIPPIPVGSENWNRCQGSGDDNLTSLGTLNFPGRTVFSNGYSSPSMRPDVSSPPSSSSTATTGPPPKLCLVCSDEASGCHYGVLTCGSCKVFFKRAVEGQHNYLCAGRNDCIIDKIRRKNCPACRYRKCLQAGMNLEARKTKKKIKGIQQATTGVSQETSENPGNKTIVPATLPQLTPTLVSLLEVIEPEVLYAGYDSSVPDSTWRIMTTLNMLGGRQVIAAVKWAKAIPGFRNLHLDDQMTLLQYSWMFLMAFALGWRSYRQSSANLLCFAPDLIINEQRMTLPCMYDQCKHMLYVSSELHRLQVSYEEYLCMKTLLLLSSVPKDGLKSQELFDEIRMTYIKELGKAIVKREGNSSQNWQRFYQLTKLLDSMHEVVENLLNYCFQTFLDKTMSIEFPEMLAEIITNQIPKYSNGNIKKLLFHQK
Experiment [6] shares this target. Kind of experiment: GR-EFC Redistribution (AID 451; calls by dose curve; also: potency is read from the fitted curve at half-maximal effect). The conditions noted are these: CHO-K1 GR-EFC translocation, beta-gal luminescence, 2 h. The gist of the method: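 Translocation of GR-ED fusion to nuclear EA restores b-gal, read by luminescence after 1 h room-temperature detection. Engineered CHO-K1 biosensor cells, 1,000/well, exposed 2 h at 37 C to titrations up to 46 uM final.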

For experiment [7], the target named is Mitogen-activated protein kinase 10 (Mus musculus) (UniProt Q61831). Nature of the experiment: JNK3 AlphaScreen Assay (AID 530; active = well fitted curve in either direction with a large enough effect, not every such curve was filed as active;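 also: kinase came from lysate of stimulated human HepG2 cells; signal reports phosphorylation of biotinylated GST-cJun 1-79 at Ser73 with 10 µM ATP; % is scaled to controls: 0 for no effect and ±100 for the full control effect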). The conditions noted are these: JNK3 lysate, c-Jun phosphorylation; series mostly up to 57.1 µM. The gist of the method: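 qHTS titrations with 15 min compound pre-incubation before adding ATP (10 uM final). Read-out: AlphaScreen of Ser73-phosphorylated biotin-GST-cJun using HepG2 lysate JNK3 activated by IL-1β and TNFα.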

The nature of experiment [8]: qHTS Assay for Lipid Storage Modulators (AID 1519; calls by dose curve). The conditions noted are these: Drosophila S3 cells, BODIPY lipid droplet/cell ratio, laser cytometry, cells loaded with oleic acid; for activity change, negative = inhibition: at 57.5 µM (top of the series). Put shortly:
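Cells seeded at 5,000 per well were treated with compounds over a concentration series and loaded with oleic acid (400 uM, as added). Lipid droplet fluorescence (488 nm excitation, 500-530 nm channel) was read by laser-scanning cytometry and normalized to 20 uM Triacsin C.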

For experiment [9], the target named is Dual specificity protein kinase CLK4 (Homo sapiens) (UniProt Q9HAZ1). Nature of the experiment: qHTS Assay for Inhibitors of CDC-like Kinase 4 (Kinase-Glo Assay) (AID 1770). Also: nearly all actives have a fitted effect of over 65% in size. Also: potency is read from the fitted curve at half-maximal effect. Particulars: recombinant Clk4, Kinase-Glo ATP depletion luminescence; series mostly up to 66.7 µM. Put shortly:
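Inhibition was judged from remaining ATP, measured by Ultra-Glo luciferase bioluminescence after Clk4 (25 nM) had acted on RS peptide at 1 uM ATP for 4.5 hours, room temperature.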

For experiment [10] the target is unchanged. Nature of the experiment: qHTS Assay for Inhibitors of CDC-like Kinase 4 (ADP-Glo Assay) (AID 1771). Also: nearly all actives have a fitted effect of over 70% in size. Also: potency is read from the fitted curve at half-maximal effect. Particulars: recombinant CLK4, ADP-Glo luminescence; series mostly up to 80 µM. Put shortly: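 Compounds are pin-transferred onto substrate mix (100 uM RS peptide, 1 uM ATP), then 25 nM Clk4 is added. After 1 hr at room temperature, ADP-Glo reagent runs 45 min, detection reagent 30 min, then luminescence is read.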

The target is the same in experiment [11]. Nature of the experiment: qHTS Assay for Inhibitors of CDC-like Kinase 4 (ADP-FP Assay) (AID 1795). Also: nearly all actives have a fitted effect of over 60% in size. Also: potency is read from the fitted curve at half-maximal effect. Particulars: Transcreener ADP fluorescence polarization; series mostly up to 50 µM. Put shortly: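 Inhibition of ADP formation by 6.25 nM Clk4 is measured using 1 uM ATP and 100 uM RS repeat peptide over one hour. Produced ADP displaces a fluorescent tracer from antibody, lowering polarization.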

Experiment [12] has as its target 3',5'-cyclic-AMP phosphodiesterase 4B (Homo sapiens) (UniProt Q07343). Kind of experiment: qHTS Assay for Inhibitors of PDE-IV (AID 607; active = well fitted activation curve with a large enough effect in the main read-out, with a control signal flat, not every such curve was filed as active; also: % of control where 0% means no effect). Particulars: HEK293 ACTOne CNG channel cells, membrane potential fluorescence; series mostly up to 22.9 µM. The gist of the method:
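Live HEK293 cells with a modified cyclic nucleotide-gated (CNG) channel report intracellular cAMP via membrane-potential dye fluorescence (ex 535/em 590 nm). Endogenous PDE-IV was targeted. Compounds were tested at up to 22.9 uM final; RO 20-1724 100 uM served as control.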
(In general: qHTS replaces the single test concentration by a dilution series.)

A short description of experiment [13]: qHTS Assay for Identification of Small Molecule Agonists for Hypoxia Response Element Signaling Pathway (AID 914; active = well fitted activation curve with a large enough effect in the signal ratio, with a control signal flat, not every such curve was filed as active; the % refers to the signal ratio; also: potency is read from the fitted curve at half-maximal effect). The conditions noted are these: ME-180 (cervical carcinoma) HRE-bla reporter, beta-lactamase ratio, CoCl2, 17 h; activation: stronger effect = higher value. Put shortly:
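Compounds in a titration series were added to ME-180 reporter cells alongside an EC50 level of CoCl2. After 17 hours, beta-lactamase activity was read as the 460nm/530nm emission ratio of CCF4, giving AC50 values.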

The target in experiment [14] is Ubiquitin carboxyl-terminal hydrolase 1 (Homo sapiens) (UniProt O94782). Nature of the experiment: Inhibitors of USP1/UAF1: Pilot qHTS (AID 504865).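 Also: rhodamine fluorescence freed from ubiquitin-rhodamine substrate followed over time; top concentration of the series differs between compounds; % is scaled to controls: 0 for no effect and ±100 for the full control effect; nearly all actives have a fitted effect of over 35% in size.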 The conditions noted are these: purified USP1/UAF1, Ub-rhodamine cleavage fluorescence; series mostly up to 54.9 µM. The gist of the method: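 Kinetic fluorescence assay: 1nM USP1/UAF1, 15 min compound preincubation, then 150nM Ub-Rho; 480/540 nm.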
Chain of Ubiquitin carboxyl-terminal hydrolase 1 (Homo sapiens) (O94782 whole entry, looked up): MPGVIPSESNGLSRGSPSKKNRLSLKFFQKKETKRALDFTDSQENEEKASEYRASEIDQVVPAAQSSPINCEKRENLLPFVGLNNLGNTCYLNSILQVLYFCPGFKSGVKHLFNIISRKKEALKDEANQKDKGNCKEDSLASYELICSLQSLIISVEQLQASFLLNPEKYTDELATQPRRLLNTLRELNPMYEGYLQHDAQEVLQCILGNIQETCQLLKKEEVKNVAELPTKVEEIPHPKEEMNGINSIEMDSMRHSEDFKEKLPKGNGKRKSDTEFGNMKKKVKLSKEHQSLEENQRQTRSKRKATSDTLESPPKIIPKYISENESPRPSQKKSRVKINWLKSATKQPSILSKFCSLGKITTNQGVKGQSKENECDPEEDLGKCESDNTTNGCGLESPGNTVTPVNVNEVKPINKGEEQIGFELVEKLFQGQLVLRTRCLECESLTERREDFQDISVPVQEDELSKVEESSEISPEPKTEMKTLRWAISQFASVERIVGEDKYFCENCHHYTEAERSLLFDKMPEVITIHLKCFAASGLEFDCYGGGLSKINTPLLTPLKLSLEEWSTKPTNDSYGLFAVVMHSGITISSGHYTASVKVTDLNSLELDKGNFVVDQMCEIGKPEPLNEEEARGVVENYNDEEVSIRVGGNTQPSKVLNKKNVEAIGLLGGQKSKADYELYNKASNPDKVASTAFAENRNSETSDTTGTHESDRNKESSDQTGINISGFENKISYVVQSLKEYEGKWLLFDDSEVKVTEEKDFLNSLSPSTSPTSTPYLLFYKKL

The target of experiment [15] is Cytochrome P450 1A2 (Homo sapiens) (UniProt P05177). Nature of the experiment: p450-cyp1a2 (AID 410; calls by dose curve; also: potency is read from the fitted curve at half-maximal effect). The conditions noted are these: recombinant CYP1A2, luciferin-ME demethylation, luminescence; series mostly up to 57 µM. The gist of the method:
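O-Demethylation of luciferin 6' methyl ether by human CYP1A2 is monitored as luciferase luminescence. Substrate sits at Km (100uM); enzyme is 20nM. Values are scaled to 57 uM furafylline as maximal inhibition.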

For experiment [16], the target named is Cytochrome P450 3A4 (Homo sapiens) (UniProt P08684). Nature of the experiment: qHTS Assay for Activators of Cytochrome P450 3A4 (AID 885). Also: nearly all actives have a fitted effect of over 65% in size. Particulars: recombinant CYP3A4, Luciferin-PPXE luminescence, 60 min; series mostly up to 57.1 µM. Put shortly: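 Using 20nM recombinant human CYP3A4 in potassium phosphate (200mM), substrate Luciferin-PPXE at 25uM, luminescent luciferin detection followed a 60-min RT NADPH reaction; data scaled to 57 uM ketoconazole.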
Chain of Cytochrome P450 3A4 (Homo sapiens) (P08684 whole entry, looked up): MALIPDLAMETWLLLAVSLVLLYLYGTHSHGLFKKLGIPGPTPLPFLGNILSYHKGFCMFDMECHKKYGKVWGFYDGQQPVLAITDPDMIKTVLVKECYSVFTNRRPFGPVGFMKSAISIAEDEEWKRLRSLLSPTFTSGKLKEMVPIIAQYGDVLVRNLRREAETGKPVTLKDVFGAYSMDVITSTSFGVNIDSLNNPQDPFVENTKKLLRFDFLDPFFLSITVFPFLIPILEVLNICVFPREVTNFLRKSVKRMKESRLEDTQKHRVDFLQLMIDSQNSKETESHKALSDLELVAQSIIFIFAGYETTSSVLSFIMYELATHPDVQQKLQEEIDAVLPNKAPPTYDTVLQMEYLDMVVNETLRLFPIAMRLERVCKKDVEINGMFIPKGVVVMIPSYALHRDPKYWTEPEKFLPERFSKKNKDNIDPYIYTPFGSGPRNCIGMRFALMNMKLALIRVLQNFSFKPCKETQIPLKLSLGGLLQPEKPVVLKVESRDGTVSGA

Where [17] appears, read: measured here: cell count channel max response.
[18] abbreviates: measured here: lipid channel max response.

SMILES strings stand for the structures. Results filed as inconclusive are left out. Calls of active or inactive are those of the source. Unless noted, calls follow the shape of the dose curve; as a rule, active = well fitted curve in the direction sought with a large enough effect; inconclusive = small, poorly fitted or top-dose-only effect, or another doubt; inactive = no such curve, though single readings can be large; an effect the other way counts as inactive or inconclusive.

Chain of Cytochrome P450 1A2 (Homo sapiens) (P05177 whole entry, looked up): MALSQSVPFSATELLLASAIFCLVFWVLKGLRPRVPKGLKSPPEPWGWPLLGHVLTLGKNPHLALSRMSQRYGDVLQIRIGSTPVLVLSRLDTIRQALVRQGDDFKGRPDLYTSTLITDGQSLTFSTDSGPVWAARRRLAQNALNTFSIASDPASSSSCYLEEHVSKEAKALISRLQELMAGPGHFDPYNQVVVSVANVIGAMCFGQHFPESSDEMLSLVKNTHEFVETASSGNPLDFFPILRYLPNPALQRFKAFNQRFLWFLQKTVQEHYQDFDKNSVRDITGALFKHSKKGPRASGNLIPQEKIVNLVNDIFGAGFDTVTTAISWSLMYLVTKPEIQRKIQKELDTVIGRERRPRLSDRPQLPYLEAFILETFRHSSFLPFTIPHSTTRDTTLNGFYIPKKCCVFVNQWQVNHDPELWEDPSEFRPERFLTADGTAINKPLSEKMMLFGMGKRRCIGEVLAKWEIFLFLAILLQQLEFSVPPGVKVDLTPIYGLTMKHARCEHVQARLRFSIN
Chain of Lysosomal acid glucosylceramidase (Homo sapiens) (P04062 whole entry, looked up): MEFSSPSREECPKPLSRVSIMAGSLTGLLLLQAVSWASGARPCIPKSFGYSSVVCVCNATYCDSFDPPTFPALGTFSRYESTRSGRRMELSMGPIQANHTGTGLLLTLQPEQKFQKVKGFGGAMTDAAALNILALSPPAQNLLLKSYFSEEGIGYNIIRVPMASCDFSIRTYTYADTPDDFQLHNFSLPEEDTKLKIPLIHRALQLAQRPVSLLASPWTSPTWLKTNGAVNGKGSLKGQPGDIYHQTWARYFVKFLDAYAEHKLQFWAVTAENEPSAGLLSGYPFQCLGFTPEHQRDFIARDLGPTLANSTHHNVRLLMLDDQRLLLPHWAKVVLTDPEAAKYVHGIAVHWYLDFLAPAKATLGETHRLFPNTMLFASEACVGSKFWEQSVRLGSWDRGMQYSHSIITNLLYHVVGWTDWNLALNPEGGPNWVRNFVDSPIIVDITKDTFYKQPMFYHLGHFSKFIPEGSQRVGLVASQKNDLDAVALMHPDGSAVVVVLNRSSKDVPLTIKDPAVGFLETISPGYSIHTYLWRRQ
Chain of Dual specificity protein kinase CLK4 (Homo sapiens) (Q9HAZ1 whole entry, looked up): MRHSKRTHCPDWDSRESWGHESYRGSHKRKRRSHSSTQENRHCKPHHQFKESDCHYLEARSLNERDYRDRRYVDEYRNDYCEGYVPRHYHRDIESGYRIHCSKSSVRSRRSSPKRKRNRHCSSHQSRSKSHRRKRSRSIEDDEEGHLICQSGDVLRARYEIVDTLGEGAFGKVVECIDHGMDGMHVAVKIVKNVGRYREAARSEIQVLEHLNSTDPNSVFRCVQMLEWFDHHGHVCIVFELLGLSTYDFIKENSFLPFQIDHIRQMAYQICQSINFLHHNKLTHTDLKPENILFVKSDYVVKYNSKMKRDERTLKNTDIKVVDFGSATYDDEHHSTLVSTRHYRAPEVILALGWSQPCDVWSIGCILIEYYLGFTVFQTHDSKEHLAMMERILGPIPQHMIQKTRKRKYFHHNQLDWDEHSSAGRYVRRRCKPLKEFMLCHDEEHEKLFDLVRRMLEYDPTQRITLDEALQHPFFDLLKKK
Chain of 3',5'-cyclic-AMP phosphodiesterase 4B (Homo sapiens) (Q07343 whole entry, looked up): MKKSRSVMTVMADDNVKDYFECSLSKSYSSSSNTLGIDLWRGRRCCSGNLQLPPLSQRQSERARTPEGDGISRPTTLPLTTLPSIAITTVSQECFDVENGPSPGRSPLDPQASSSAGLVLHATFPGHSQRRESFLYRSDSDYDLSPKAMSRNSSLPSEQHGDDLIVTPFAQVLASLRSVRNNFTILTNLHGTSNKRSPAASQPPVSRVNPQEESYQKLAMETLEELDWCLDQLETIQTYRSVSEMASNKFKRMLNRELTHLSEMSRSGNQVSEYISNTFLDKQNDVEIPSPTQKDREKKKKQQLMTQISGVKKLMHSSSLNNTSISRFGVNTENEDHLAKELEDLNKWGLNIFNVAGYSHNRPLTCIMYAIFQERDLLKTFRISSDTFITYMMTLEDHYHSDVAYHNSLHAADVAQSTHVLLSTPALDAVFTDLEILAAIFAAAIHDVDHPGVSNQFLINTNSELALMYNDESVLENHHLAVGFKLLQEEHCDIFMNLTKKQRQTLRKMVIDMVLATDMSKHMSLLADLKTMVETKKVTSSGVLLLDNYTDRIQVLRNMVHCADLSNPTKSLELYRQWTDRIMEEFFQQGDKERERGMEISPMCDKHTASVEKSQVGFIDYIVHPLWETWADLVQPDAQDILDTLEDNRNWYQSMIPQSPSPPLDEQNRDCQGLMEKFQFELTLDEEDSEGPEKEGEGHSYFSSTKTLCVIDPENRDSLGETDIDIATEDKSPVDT

For the compound `COc1ccccc1-c1nccc(Nc2ccc(F)cc2)n1`, the Potency in [1] is > 11.4 µM (inactive); in experiment [5], > 46 µM (inactive); in experiment [6], > 46 µM (inactive). The activity change, negative = inhibition is 6.43% (inactive) in experiment [2], 10.2% (inactive) in experiment [3] and 4.58% (inactive) in experiment [8]. For the same compound, the activity, negative = inhibition in experiment [4] is -4% (inactive). Further, the Potency entry in [7], in [9], in [10] and in experiment [11] was “inactive” each time. The values for the max response in experiment [8] (setting [17]) and in [8] (setting [18]) were 9.46% and 12.9%, respectively.

On to `COCCn1c(=O)c(-c2ccc(OC)cc2)nc2cnc(N3CCN(C)CC3)nc21`, for which the Potency is > 11.4 µM (inactive) in [1], > 9.22 µM (inactive) in experiment [5], > 46 µM (inactive) in experiment [6] and 3.16 µM (active) in [13]. In addition, the activity change, negative = inhibition in experiment [2] was 29.4% (inactive); in experiment [8], 6% (inactive). Also, the Potency result in [7], in experiment [12], in experiment [9], in [10], in [11] and in experiment [14] was “inactive” each time. Besides, the max response came to 16% in experiment [8] (setting [17]) and 21% in experiment [8] (setting [18]).

Regarding `CN(C)Cc1ccccc1-c1nccc(Nc2ccc(F)cc2)n1`, the Potency is 10.8 µM (inactive) in experiment [1], 3.16 µM (active) in [15], > 46 µM (inactive) in experiment [5] and > 46 µM (inactive) in experiment [6]. In addition, the activity change, negative = inhibition is 7.82% (inactive) in [2], -13.9% (inactive) in [3] and 5.52% (inactive) in experiment [8]. The activity, negative = inhibition in experiment [4] is -5.3% (inactive). Besides, the Potency result in [7], in experiment [16], in experiment [9], in experiment [10], in [11] and in experiment [14] was “inactive” in each case. In addition, the max response in [8] (setting [17]) amounted to 21.6%; in experiment [8] (setting [18]), 26.6%.

As to `CC(=O)NCCNc1ncnc2ccc(-c3ccccc3C)cc12`, the Potency is > 11.4 µM (inactive) in [1]; 0.631 µM (active) in [15]; > 46 µM (inactive) in experiment [5]; > 46 µM (inactive) in experiment [6]; 15.8 µM (active) in [9]; 12.6 µM (active) in experiment [10]. Besides, the Potency in experiment [11] is 12.6 µM (active). Besides, the activity change, negative = inhibition is 28% (inactive) in experiment [2], -4.6% (inactive) in [3] and 3.95% (inactive) in [8]. In [4], the activity, negative = inhibition is -8.49% (inactive). The Potency result in experiment [7], in experiment [16] and in experiment [14] was “inactive” in each case. Moreover, the max response in experiment [8] (setting [17]) was found to be 28.7%; in [8] (setting [18]), 28.3%.

`Cc1nc2cnc(N3CCN(C)CC3)nc2n(C[C@H]2CCCO2)c1=O`: the figures for the Potency in experiment [1], in experiment [5] and in experiment [6] were > 11.4 µM (inactive), > 9.22 µM (inactive) and > 46 µM (inactive), respectively. The activity change, negative = inhibition was -19.6% (inactive) in experiment [2], -3.95% (inactive) in experiment [3] and 2.98% (inactive) in experiment [8]. Moreover, the activity, negative = inhibition in [4] was -13% (inactive). The Potency result in experiment [7], in experiment [9], in experiment [10], in experiment [11] and in experiment [14] was “inactive” each time. Besides, the figures for the max response in [8] (setting [17]) and in [8] (setting [18]) were 2.4% and 4.31%, respectively.

`CN1CCN(c2ncc3nc(-c4cccs4)c(=O)n(Cc4cccs4)c3n2)CC1`: the Potency in experiment [1] is > 11.4 µM (inactive); in experiment [15] it was 15.8 µM (active); in experiment [5] it was > 9.22 µM (inactive); in experiment [6], > 46 µM (inactive). In addition, the Potency result in experiment [12], in experiment [16], in experiment [9], in [10], in experiment [11] and in experiment [14] was “inactive” throughout. The activity change, negative = inhibition in experiment [8] was -5.19% (inactive). For the same compound, the figures for the max response in experiment [8] (setting [17]) and in experiment [8] (setting [18]) were 2.92% and -4.19%, respectively.
